“And” between values parts separate entries of the source, which are not always exact repeats. Identical values can stand only once. Results filed as inconclusive are left out. The source made the active and inactive calls. Unless noted, calls follow the shape of the full dose curve.

The target of assay [1] is Alpha-galactosidase (Coffea arabica) (UniProt Q42656). Nature of the assay: Counterscreen for Glucocerebrosidase Inhibitors: qHTS Assay for Coffee Bean alpha-Galactosidase at pH 4.5 (AID 957; active = well fitted curve in the direction sought with a large enough effect; an effect the other way counts as inactive or inconclusive;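 also: plate controls were enzyme alone for no effect and no enzyme for full effect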). Summed up: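 Green coffee bean enzyme (2 nM final) was incubated with compounds (0.7 nM to 77 uM) and 4-methylumbelliferyl alpha-D-galactopyranoside (80 uM final) in 50 mM citric acid, 0.005% Tween-20, pH 4.5, 20 min at room temperature; AC50 from Hill fits.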
(In general: A counterscreen serves to expose hits that act by an unwanted route or on another target.)

For assay [2] the target is unchanged. Nature of the assay: Counterscreen for Glucocerebrosidase Inhibitors: qHTS Assay for Coffee Bean alpha-Galactosidase at pH 5.9 (AID 998; active = well fitted curve in the direction sought with a large enough effect; an effect the other way counts as inactive or inconclusive;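 also: plate controls were uninhibited enzyme for no effect and no-enzyme basal signal for full effect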). Summed up: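 Green coffee bean enzyme (2 nM) with 4-methylumbelliferyl alpha-D-galactopyranoside (80 uM) in 50 mM citric acid, 0.005% Tween-20, pH 5.9, 20 min at room temperature; compounds 0.7 nM–77 uM. Stopped at pH 10, fluorescence Ex365/Em440; Hill-fit AC50.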

Assay [3] in a line: Inducers of the Endoplasmic Reticulum Stress Response (ERSR) in human glioma: Validation (AID 504836; active = well fitted curve in the direction sought with a large enough effect; an effect the other way counts as inactive or inconclusive; also: 0% is about no effect). In a few lines: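 Stably transfected U87-MG glioma cells carrying a GRP78-based luciferase sensor; 16 h compound incubation. Luminescence end-point read 10 min after Bright-Glo addition at room temperature.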
Assay [4] in a line: qHTS for Inhibitors of the Functional Ribonucleoprotein Complex (vRNP) of Lymphocytic Choriomeningitis Arenaviruses (LCMV): Viability assay - alamar blue signal for LCMV Primary Screen (AID 1347085; calls by dose curve; tested in HEK293 reporter line; also: nearly all actives have a fitted effect of over 80% in size; also: potency is read from the fitted curve at half-maximal effect). Background: qHTS replaces the single test concentration by a dilution series.
For assay [5], the target named is Nucleoprotein (Lymphocytic choriomeningitis virus (strain Armstrong)) (UniProt P09992). Description: qHTS for Inhibitors of the Functional Ribonucleoprotein Complex (vRNP) of Lymphocytic Choriomeningitis Arenaviruses (LCMV): LCMV Primary Screen - GLuc reporter signal (AID 1347086). Also: nearly all actives have a fitted effect of over 70% in size. Also: potency is read from the fitted curve at half-maximal effect. As to activity change, negative = inhibition: % is scaled to controls: 0 for no effect and ±100 for the full control effect.
Assay [6] in a line: Cytotoxicity counterscreen for inhibitors of SARS-CoV-2 cell entry (AID 1645845). Also: nearly all actives have a fitted effect of over 50% in size. Also: potency is read from the fitted curve at half-maximal effect. Summed up: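 HEK293-ACE2 cells (Expi293F stably expressing human ACE2) seeded overnight, then compound for 1 h plus 48 h at 37C. Viability as ATP content by luminescence; normalized to wells with cells and media-only wells.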
Assay [7] in a line: Primary qHTS to identify inhibitors of SARS-CoV-2 cell entry (AID 1645846). Also: nearly all actives have a fitted effect of over 45% in size. Also: potency is read from the fitted curve at half-maximal effect. Conditions: activity change, negative = inhibition: at 57.1 µM (top of the series) unless noted. Summed up:
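HEK293 cells stably expressing human ACE2, pre-treated 1 h with compound, then infected with MLV particles pseudotyped with Wuhan-Hu-1 spike (C-terminal 19-aa truncation). Luciferase luminescence after 48 h at 37 °C, normalised to spike PP and bald PP.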

Assay [8] in a line: Confirmatory qHTS to identify inhibitors of SARS-CoV-2 cell entry (AID 1645844). Also: potency is read from the fitted curve at half-maximal effect; nearly all actives have a fitted effect of over 45% in size. In a few lines: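 HEK293-ACE2 cells were pretreated 1 h with compound, then infected with MLV-based pseudoparticles bearing C-terminally truncated Wuhan-Hu-1 spike for 48 h at 37C; luciferase luminescence normalized to spike PP and bald PP wells.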
The target in assay [9] is Bile acid receptor (Homo sapiens) (UniProt Q96RI1). Description: qHTS assay for small molecule agonists of farnesoid X receptor signaling (AID 588527).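 Also: 0% = vehicle basal and 100% = reference agonist.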 The following applies: HEK293T FXR-UAS-bla, beta-lactamase ratio, 16 h; activation: stronger effect = higher value. Summed up:
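Quantitative HTS used FXR-UAS-bla HEK293T cells with 16 h compound incubation at 37 C. EC50 values came from concentration-response curves normalized to chenodeoxycholic acid.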

The target in assay [10] is Peroxisome proliferator-activated receptor delta (Homo sapiens) (UniProt Q03181). Description: qHTS assay for small molecule agonists of peroxisome proliferator-activated receptor delta signaling (AID 588534).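 Also: 0% = DMSO basal wells and 100% = positive control agonist at 10 µM.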 In a few lines:
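Cell-based beta-lactamase reporter assay run in agonist mode: cells seeded and incubated 5 hrs at 37 C, compounds added and incubated 18 hrs at 37 C. CCF4 dye fluorescence read after 2 hrs at RT; EC50 and efficacy from Hill fits.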

A short description of assay [11]: Primary qHTS for inhibitors of SARS-S pseudo-typed particle cell entry (AID 1479145). Also: % is scaled to controls: 0 for no effect and ±100 for the full control effect; nearly all actives have a fitted effect of over 45% in size.
Assay [12] in a line: Primary qHTS for Huh7 cytotoxicity: counterscreen for inhibitors of MERS-S pseudotyped particle cell entry (AID 1479147). Conditions: outcome: dose series up to 57.1 µM unless noted.
A short description of assay [13]: Primary qHTS for inhibitors of MERS-S pseudo-typed particle cell entry (AID 1479149). Also: nearly all actives have a fitted effect of over 60% in size.
A short description of assay [14]: Primary qHTS for Vero E6 cytotoxicity: counterscreen for inhibitors of SARS-S pseudo-typed particle cell entry (AID 1479150). Also: % is scaled to controls: 0 for no effect and ±100 for the full control effect. Conditions: outcome: dose series up to 57.1 µM unless noted.
The nature of assay [15]: qHTS profiling of the MIPE4 collection as inhibitors of Plasmodium falciparum (3D7) proliferation (AID 743344; call rule not given here;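 also: scaled between DMSO vehicle wells and 0.29 µM artemisinin as full inhibition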). Conditions: P. falciparum 3D7 in erythrocytes, SYBR Green DNA fluorescence, 72 h; at 28.5 µM (top of the series) unless noted. Summed up:
(§1)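 Erythrocytes infected with P. falciparum (0.3% parasitemia, 2.5% hematocrit) incubated with compounds 72 h at 37 C, 5% CO2. Lysis with saponin/Triton buffer containing SYBR Green I, overnight at room temperature in the dark; DNA fluorescence (485/535 nm) normalised to 0.29 uM artemisinin and DMSO.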

The nature of assay [16]: qHTS profiling of the MIPE4 collection as inhibitors of Plasmodium falciparum (DD2) proliferation (AID 743345; call rule not given here). The following applies: P. falciparum Dd2 in erythrocytes, SYBR Green DNA, 72 h; at 28.5 µM (top of the series) unless noted. Summed up: as §1
Assay [17] can be described thus: qHTS profiling of the MIPE4 collection as inhibitors of Plasmodium falciparum (DD2) proliferation (Rep 2) (AID 743346; call rule not given here). Conditions: P. falciparum Dd2 in erythrocytes, SYBR Green DNA, 72 h; at 28.5 µM (top of the series) unless noted. In a few lines: as §1

Sequence of Nucleoprotein (Lymphocytic choriomeningitis virus (strain Armstrong)) (P09992 whole entry, looked up): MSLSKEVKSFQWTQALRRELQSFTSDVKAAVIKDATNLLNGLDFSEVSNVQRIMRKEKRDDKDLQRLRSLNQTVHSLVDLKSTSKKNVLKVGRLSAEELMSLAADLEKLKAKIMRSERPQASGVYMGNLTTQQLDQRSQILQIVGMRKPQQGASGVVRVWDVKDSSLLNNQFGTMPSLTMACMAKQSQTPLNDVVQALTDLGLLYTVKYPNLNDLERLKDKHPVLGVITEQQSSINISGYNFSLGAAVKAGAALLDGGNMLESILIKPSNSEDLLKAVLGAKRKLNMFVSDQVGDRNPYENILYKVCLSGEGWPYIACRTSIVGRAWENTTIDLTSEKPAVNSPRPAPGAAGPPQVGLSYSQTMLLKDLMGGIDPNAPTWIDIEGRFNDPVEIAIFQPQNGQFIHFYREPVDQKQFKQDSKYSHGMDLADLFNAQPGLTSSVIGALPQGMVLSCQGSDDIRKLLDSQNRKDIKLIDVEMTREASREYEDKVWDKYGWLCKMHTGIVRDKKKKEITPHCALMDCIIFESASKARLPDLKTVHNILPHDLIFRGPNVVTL
Sequence of Alpha-galactosidase (Coffea arabica) (Q42656 whole entry, looked up): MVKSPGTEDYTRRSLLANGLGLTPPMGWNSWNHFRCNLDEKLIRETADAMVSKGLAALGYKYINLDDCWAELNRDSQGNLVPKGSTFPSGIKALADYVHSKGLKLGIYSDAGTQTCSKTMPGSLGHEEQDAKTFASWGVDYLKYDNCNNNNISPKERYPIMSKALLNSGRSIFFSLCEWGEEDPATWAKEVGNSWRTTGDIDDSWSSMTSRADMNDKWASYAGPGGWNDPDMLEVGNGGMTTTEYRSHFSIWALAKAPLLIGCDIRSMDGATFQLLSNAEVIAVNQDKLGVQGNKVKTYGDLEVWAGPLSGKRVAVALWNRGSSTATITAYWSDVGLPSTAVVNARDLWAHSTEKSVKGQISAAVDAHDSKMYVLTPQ
Sequence of Peroxisome proliferator-activated receptor delta (Homo sapiens) (Q03181 whole entry, looked up): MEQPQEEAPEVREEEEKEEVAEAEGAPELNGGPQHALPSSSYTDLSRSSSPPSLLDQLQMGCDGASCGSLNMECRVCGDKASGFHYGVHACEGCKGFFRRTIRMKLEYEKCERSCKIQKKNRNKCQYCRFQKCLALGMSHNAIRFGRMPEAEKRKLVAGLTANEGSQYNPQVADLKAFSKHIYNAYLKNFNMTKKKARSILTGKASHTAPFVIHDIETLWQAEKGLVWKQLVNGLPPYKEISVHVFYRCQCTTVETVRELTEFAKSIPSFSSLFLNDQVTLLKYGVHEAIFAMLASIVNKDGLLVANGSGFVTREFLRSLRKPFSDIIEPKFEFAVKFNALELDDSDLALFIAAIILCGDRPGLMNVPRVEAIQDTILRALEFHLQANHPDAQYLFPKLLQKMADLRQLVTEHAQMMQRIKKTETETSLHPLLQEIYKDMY
Sequence of Bile acid receptor (Homo sapiens) (Q96RI1 whole entry, looked up): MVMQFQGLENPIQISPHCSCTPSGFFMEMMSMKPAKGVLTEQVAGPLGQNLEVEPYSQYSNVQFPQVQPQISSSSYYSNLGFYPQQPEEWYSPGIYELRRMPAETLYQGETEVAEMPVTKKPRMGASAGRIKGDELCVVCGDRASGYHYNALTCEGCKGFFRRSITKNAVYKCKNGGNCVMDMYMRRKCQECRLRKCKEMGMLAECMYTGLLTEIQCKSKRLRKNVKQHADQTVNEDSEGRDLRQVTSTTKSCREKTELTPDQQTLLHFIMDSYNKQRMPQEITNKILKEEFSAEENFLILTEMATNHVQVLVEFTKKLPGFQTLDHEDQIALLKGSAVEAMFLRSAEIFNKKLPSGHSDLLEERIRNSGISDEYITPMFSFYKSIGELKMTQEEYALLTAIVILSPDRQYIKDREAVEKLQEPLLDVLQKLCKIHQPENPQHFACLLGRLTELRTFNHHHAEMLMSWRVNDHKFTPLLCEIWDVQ

For the molecule `Cc1ccc(O)c(N=Nc2ccccc2)n1`, the molecule was classed as inactive in assay [1], in [2] and in [3]. Besides, the Potency entry in assay [4] and in assay [5] was “inactive” in each case.

As for `CCCCCCCCc1ccc(CCC(N)(CO)CO)cc1`, the Potency entry in [4] and in assay [5] was “inactive” in each case. Further, the Potency in assay [6] was 7.08 µM (active) and 25.1 µM (active); in assay [7], 8.91 µM (active).

With `Cc1ccc(S(=O)(=O)/C=C/C#N)cc1`, in assay [3], the outcome was inactive. In [4], the Potency entry was “inactive”.

For the molecule `CCN(CC)CCOc1ccc(C(=C(Cl)c2ccccc2)c2ccccc2)cc1`, the Potency entry in assay [5] was “inactive”.

In the case of `CC1(C)CNc2cc(NC(=O)c3cccnc3NCc3ccncc3)ccc21`, the Potency in [4] was 34.3 µM (active). Besides, the Potency result in assay [6] and in [7] was “inactive” in each case.

Regarding `COC(=O)C12OCC34C(CC5C(C)=C(O)C(=O)CC5(C)C3C(O)C1O)OC(=O)C(OC(=O)C=C(C)C)C24` (stereo not drawn), in [5], the Potency entry was “inactive”.

`COc1cc2c(NC3CCN(C(C)C)CC3)nc(C3CCCCC3)nc2cc1OCCCN1CCCC1`: the Potency in assay [4] is 38.5 µM (active); in assay [7] it was 8.91 µM (active).

For the molecule `CCC1(O)C(=O)OCc2c1cc1n(c2=O)Cc2cc3cc(O)ccc3nc2-1` (stereo not drawn), the Potency in assay [4] is 0.1 µM (active).

Regarding `N#Cc1cc([N+](=O)[O-])c2sc(C(N)=O)[n+]([O-])c2c1`, the result in [3] was inactive. The Potency entry in assay [4] and in assay [5] was “inactive” in each case.

Turning to `COc1ccc(CCOC2OC(CO)C(OC(=O)/C=C/c3ccc(O)c(OC)c3)C(O[C@H]3O[C@@H](C)[C@H](O)[C@@H](O)[C@H]3O)C2O)cc1O` (stereo partly drawn), the Potency result in assay [4] and in assay [5] was “inactive” each time.

For `C[C@@H]1CC=CC=CC=CC=C[C@@H](O[C@@H]2O[C@H](C)[C@@H](O)[C@H](N)[C@H]2O)C[C@@H]2O[C@](O)(C[C@@H](O)C[C@@H]3O[C@@H]3C=CC(=O)O1)C[C@H](O)[C@@H]2C(=O)O`, in assay [4], the Potency entry was “inactive”.

With `CC(C)(C)c1nc2c3cc[nH]c(=O)c3c3cc(F)ccc3c2[nH]1`, the Potency result in assay [4], in [5] and in assay [6] was “inactive” each time. The Potency in assay [8] was 1.71 µM (active).

Turning to `Cc1cccc(O)c1C`, in [9], the activation is -0.773% (inactive). In addition, the Potency entry in assay [10], in assay [4] and in [5] was “inactive” each time.

Turning to `O=C(CC(O)CCc1ccccc1)c1ccc(O)cc1` (stereo not drawn), in assay [5], the Potency entry is “inactive”.

With `CCCCC[C@H]1CCCCC[C@@H](O)C[C@H](O)[C@H](O)/C=C/C(=O)O1`, in assay [4], the Potency result was “inactive”.

As for `CC(=O)OC[C@@H]1O[C@@H](n2ccc(=O)[nH]c2=O)[C@H](OC(C)=O)[C@H]1OC(C)=O`, the Potency in assay [4] is 4.85 µM (active); in [5], 7.69 µM (active). Besides, the Potency entry in assay [11], in [13] and in [6] was “inactive” throughout. Further, the result in [12] and in assay [14] was inactive. The activity change, negative = inhibition in [7] was -39.7%.

As for `COc1ccc2cc1Oc1ccc(cc1)C[C@H]1c3cc(c(OC)cc3CCN1C)Oc1c(OC)c(OC)cc3c1[C@H](C2)N(C)CC3`, the parasite growth, % of DMSO control in [15] was determined as 31.2%. This molecule returned a parasite growth remaining, % of DMSO control (lower = more inhibition) in assay [16] of 72.6%. The molecule further showed a parasite growth, % of control (lower = inhibition) in assay [17] of 50.7%. In addition, the Potency entry in [4] is “inactive”.

`CCCC(=O)OCCC(C)C`: the Potency result in assay [4] and in assay [5] was “inactive” in each case.

As for `O=C1NC(=O)/C(=C/c2ccc3nccnc3c2)S1`, the call in assay [3] was inactive. Moreover, the Potency result in assay [4], in assay [6] and in assay [7] was “inactive” each time.
